Experimental findings from PubChem BioAssay (NCATS) are described below.

Records with an inconclusive call do not appear. The source made the active and inactive calls. Unless noted, the call rests on the fitted dose curve; in most records, active means well fitted curve in the direction sought with a large enough effect; inconclusive means small, poorly fitted or top-dose-only effect, or another doubt; inactive means no such curve, though single readings can be large; an effect the other way counts as inactive or inconclusive.

Test [1] in a line: qHTS Assay for Identification of Small Molecule Inducers of Hypoxia Response (AID 2120; active means well fitted curve in the direction sought with a large enough effect in the signal ratio, with a control signal flat, not every such curve was filed as active; the % refers to the signal ratio). The method, boiled down:
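HRE-beta-lactamase reporter in CellSensor HRE-bla ME-180 cells, 2500 cells/well in Opti-MEM with 0.5% dialyzed FBS; compounds tested as titration series, 17 h at 37 degrees C. CCF4 substrate 2.5 h at room temperature; AC50 from 460/530 nm ratio.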
(Quantitative high-throughput screening tests each substance at several concentrations.)

Test [2] is described as follows: Cytometric Cell-Based qHTS for Inhibitors of the mTORC1 Signaling Pathway in MEF (Tsc2-/-, p53-/-) Cells (AID 2660).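 Further: percent of cells above a phospho-rpS6 to PI ratio cutoff in each well.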 The method in brief: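 Tsc2-/-, p53-/- MEFs (empty vector) exposed to compound 24 h at 37 C, fixed, stained with Alexa-488 anti-phospho-rpS6 Ser235/236 and propidium iodide. Acumen laser scanning; phospho-S6/PI ratio thresholded against 7.5 nM rapamycin, reported as % positive cells.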

The nature of test [3]: High Content Imaging Cell-Based qHTS for Inhibitors of the mTORC1 Signaling Pathway in MEF (Tsc2-/-, p53-/-) Cells (AID 2666).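 Further: percent of cells scored positive for phospho-rpS6 Ser235/236 immunostaining by imaging.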 Conditions: at 38.3 µM (top of the series). The method in brief: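 Read-out: % positive cells per well, with thresholds from highest- and lowest-signal wells, based on phospho-rpS6 (Ser235/236) intensity normalized to Hoechst nuclear stain. Cells: Tsc2-/-, p53-/- MEFs carrying empty vector; compound 24 hrs, 37 degree Celsius.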

The target of test [4] is Ubiquitin carboxyl-terminal hydrolase 2 (Homo sapiens) (UniProt O75604). Briefly: qHTS Validation Assay for Inhibitors of Ubiquitin-specific Protease USP2a Using CHOP2 as the Reporter (AID 463106). The method, boiled down: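 USP2 core (10nM final) was preincubated with compound for 30min at RT in 20mM Tris-HCl pH 8.0, 2mM CaCl2, 2mM beta-mercaptoethanol, 0.05% CHAPS. Ub-CHOP2 and reporter substrate (25nM each) were added, and fluorescence (Ex 485/Em 531nm) was read after 60min.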
Chain of Ubiquitin carboxyl-terminal hydrolase 2 (Homo sapiens) (O75604 whole entry, looked up): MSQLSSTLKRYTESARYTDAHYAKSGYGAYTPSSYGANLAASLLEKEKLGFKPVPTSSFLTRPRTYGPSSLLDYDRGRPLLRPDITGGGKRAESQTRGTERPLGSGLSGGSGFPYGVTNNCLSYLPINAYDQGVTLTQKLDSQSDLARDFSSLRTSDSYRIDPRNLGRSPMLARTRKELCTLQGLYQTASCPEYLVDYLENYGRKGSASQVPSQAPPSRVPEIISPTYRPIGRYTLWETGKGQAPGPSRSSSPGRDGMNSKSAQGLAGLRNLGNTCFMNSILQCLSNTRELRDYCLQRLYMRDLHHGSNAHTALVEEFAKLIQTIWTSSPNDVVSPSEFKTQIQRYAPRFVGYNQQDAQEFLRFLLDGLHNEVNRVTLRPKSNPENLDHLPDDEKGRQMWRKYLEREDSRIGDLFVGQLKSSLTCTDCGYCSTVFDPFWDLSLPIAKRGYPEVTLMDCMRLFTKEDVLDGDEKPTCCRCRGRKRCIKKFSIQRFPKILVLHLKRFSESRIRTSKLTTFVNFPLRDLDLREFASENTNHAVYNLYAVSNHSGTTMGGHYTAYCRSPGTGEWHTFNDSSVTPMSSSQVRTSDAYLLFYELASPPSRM

Test [5] concerns the target DNA polymerase III PolC-type (Bacillus subtilis (strain 168)) (UniProt P13267). The test is described as follows: qHTS Validation Assay for the Inhibitors of DNA Replication in Gram-Positive Bacteria (AID 485295).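 Further: reconstituted holoenzyme with PolC plus beta clamp SSB and primase; PicoGreen fluorescence of double-stranded DNA made on primed circular M13 template.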 The method in brief: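 Primed replication of single-stranded M13Gori by a four-protein B. subtilis holoenzyme is measured at room temperature. Double-stranded product is quantified by PicoGreen fluorescence after an EDTA stop; inhibition is scaled between DMSO and EDTA controls.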

The target of test [6] is Tumor susceptibility gene 101 protein (Homo sapiens) (UniProt Q99816). Briefly: qHTS Validation Assay for Iinhibitors of HIV-1 Budding by Blocking the Interaction of PTAP/TSG101 (AID 485342; calls by dose curve). The method, boiled down: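 Fluorescence anisotropy measured PTAP-Tsg101 interaction. Final concentrations were 10 uM protein domain and 50 nM labeled peptide, equilibrated 20 min at room temperature.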
Chain of Tumor susceptibility gene 101 protein (Homo sapiens) (Q99816 whole entry, looked up, the tested form may be a part): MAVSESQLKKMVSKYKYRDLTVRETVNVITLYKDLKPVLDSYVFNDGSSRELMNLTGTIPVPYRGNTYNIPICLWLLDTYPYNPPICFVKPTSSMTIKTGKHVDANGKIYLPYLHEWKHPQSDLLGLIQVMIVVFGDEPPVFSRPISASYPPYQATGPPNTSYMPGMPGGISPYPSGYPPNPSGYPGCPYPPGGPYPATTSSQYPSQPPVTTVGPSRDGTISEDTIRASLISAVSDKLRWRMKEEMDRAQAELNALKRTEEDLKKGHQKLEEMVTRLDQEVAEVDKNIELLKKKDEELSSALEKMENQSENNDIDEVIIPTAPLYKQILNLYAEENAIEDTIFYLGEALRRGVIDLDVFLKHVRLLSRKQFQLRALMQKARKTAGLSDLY

In test [7] the target is Beta-2 adrenergic receptor (Homo sapiens) (UniProt P07550). The test is described as follows: qHTS validation assay of beta-arrestin-biased ligands of beta2-adrenergic receptor (AID 485366). The method, boiled down:
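Tango cells expressing recombinant beta2-AR and beta-arrestin with tTA-driven luciferase, in DMEM with 1% FBS. Compounds were titrated up to 46 microM for 18 hr at 37 degrees C. Luminescence was read 15 min after substrate; curves were fitted and class-assigned.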

Test [8] addresses ATP-dependent 6-phosphofructokinase (Trypanosoma brucei brucei) (UniProt O15648). The test is described as follows: qHTS Validation Assay to Find Inhibitors of T. brucei phosphofructokinase (AID 485368). The method, boiled down: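 Activity was read as ADP production by luminescence (ADP-Glo) after 45 min at room temperature. The enzyme was 1.25nM PFK in 0.1M TEA pH 8.0 with 0.5 mM F6P, 0.1mM ATP and 5 mM MgCl2. Compounds were titrated up to 57 uM and % activity normalized to no-enzyme and full-enzyme controls.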

The target in test [9] is Thioredoxin reductase 1, cytoplasmic (Rattus norvegicus) (UniProt O89049). Briefly: qHTS Assay for Substrates of Mammalian Selenoprotein Thioredoxin Reductase 1 (TrxR1) (AID 488772).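 Further: NADPH fluorescence in the first read after selenite addition and not the 8 min delta; a drop in NADPH fluorescence below the no-compound background marks a TrxR1 substrate.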 The method, boiled down: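 Quantitative HTS in Tris-HCl buffer at pH 7.5 with EDTA and Tween-20, using rat TrxR1, 400 uM NADPH and 400 uM selenite (final). A fall in initial NADPH fluorescence relative to background marked substrate behaviour.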
Chain of Thioredoxin reductase 1, cytoplasmic (Rattus norvegicus) (O89049 whole entry, looked up): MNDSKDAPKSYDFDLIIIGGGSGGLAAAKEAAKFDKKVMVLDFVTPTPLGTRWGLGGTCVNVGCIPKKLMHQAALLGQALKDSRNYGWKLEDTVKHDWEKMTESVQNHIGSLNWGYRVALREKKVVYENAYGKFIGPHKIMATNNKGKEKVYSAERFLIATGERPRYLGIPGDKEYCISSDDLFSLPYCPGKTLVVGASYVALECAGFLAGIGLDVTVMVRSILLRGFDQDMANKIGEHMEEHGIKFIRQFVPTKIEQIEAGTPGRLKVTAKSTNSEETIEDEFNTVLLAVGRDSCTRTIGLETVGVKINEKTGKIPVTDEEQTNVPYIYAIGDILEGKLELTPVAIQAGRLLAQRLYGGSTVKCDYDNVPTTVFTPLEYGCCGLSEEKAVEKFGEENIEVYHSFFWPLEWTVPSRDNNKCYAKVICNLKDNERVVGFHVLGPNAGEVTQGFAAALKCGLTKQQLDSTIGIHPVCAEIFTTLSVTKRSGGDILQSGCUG

Test [10] is described as follows: Cytometry Cell-Based qHTS for Inhibitors of the mTORC1 Signaling Pathway in MEF cells (AID 2668).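 Further: Tsc2-/- p53-/- mouse embryonic fibroblasts stably re-expressing wild-type Tsc2; percent cells positive for phospho-rpS6 Ser235/236 relative to propidium iodide stain.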 The method, boiled down:
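Pathway inhibition in WT Tsc2-rescued Tsc2-/-, p53-/- MEFs is measured as the Alexa-488 phospho-rpS6 to propidium iodide intensity ratio after 24 hrs of compound at 37 degree Celsius. PI-stained cell number gives viability.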

Test [11] can be described thus: qHTS Validation Assay to Find Inhibitors of Chronic Active B-Cell Receptor Signaling (AID 485345; active means well fitted curve in the direction sought with a large enough effect in the main read-out, with a control signal flat, not every such curve was filed as active). The method, boiled down:
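TMD8 ABC-DLBCL cells with dox-inducible green luciferase–IκBα fusion and red native luciferase; compounds 46 uM–3 nM, 4 h at 37C with doxycycline in 0.5% FBS IMDM. Green/red ratio normalized to basal and 10 uM MG-132.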

Test [12] concerns the target Ferritin light chain (Equus caballus) (UniProt P02791). The test is described as follows: qHTS Validation Assay for Identification of Novel General Anesthetics (AID 2323). The method, boiled down: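 Apoferritin from horse spleen (10 uM) was mixed with 1-aminoanthracene at 50% saturation in PBS, then compounds were added. After 10 min at room temperature, fluorescence was read (ex 380 nm, em 535 nm) and normalized to free-probe and complex controls.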

In test [13] the target is ATP-dependent DNA helicase Q1 (Homo sapiens) (UniProt P46063). The test is described as follows: qHTS Validation Assay for Inhibitors of RecQ-Like Dna Helicase 1 (RECQ1) (AID 2353). The method in brief:
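50 nM RECQ1T1 preincubated 15 min with compound in Tris pH 8.0 buffer with MgCl2, DTT, Tween-20 and 2.5 ug/ml poly(dI-dC); started with 200 nM TAMRA/BHQ-2 forked duplex and 2 mM ATP. Unwinding read as fluorescence (525/598 nm), two reads 2 h apart.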

In test [14] the target is RecQ-like DNA helicase BLM (Homo sapiens) (UniProt P54132). The test is described as follows: qHTS Validation Assay for Inhibitors of Bloom's syndrome helicase (BLM) (AID 2364). The method, boiled down: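 BLM 50 nM in 25 mM Tris-HCl pH 8.0, 5 mM NaCl, 2 mM MgCl2, 1 mM DTT, 0.01% Tween-20, 2.5 ug/ml poly(dI-dC); 15 min cpd preinc, RT. Start: 200 nM forked DNA + 2 mM ATP (final). TAMRA read, 2 reads 2 h apart.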

A short description of test [15]: Validation screen for small molecules that induce DNA re-replication in MCF 10A normal breast cells (AID 463097). Further: nearly all actives have a fitted effect of over 60% in size. Further: potency means the concentration at half of the fitted maximal effect. The method in brief: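 DNA re-replication was detected as a rise in nuclei with elevated Hoechst fluorescence after a 48 hr compound exposure of MCF 10A cells at 37 C.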
Test [16] in a line: qHTS for differential inhibitors of proliferation of Plasmodium falciparum line W2 (AID 1883).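 Further: potency means the concentration at half of the fitted maximal effect; parasites grown with compound for 72 h before lysis and staining.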 The following applies: Potency: Plasmodium falciparum W2 proliferation inhibition.
A short description of test [17]: qHTS for differential inhibitors of proliferation of Plasmodium falciparum line HB3 (AID 1886).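 Further: potency means the concentration at half of the fitted maximal effect; parasites grown with compound for 72 h before SYBR Green readout.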 Conditions: Potency: Plasmodium falciparum HB3 proliferation inhibition.
The nature of test [18]: Quantitative high throughput screen for delayed death inhibitors of the malarial parasite plastid, 96 hour incubation (AID 488745). Further: potency means the concentration at half of the fitted maximal effect; nearly all actives have a fitted effect of over 70% in size. The method, boiled down: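 P. falciparum carrying an integrated firefly luciferase reporter, grown in erythrocytes (2% hematocrit, 0.1% parasitemia final) in RPMI 1640/0.5% Albumax, was exposed to compound for 96 h (two generations) at 37 C, 5% CO2. Luminescence decrease indicated growth inhibition.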

A short description of test [19]: Quantitative high throughput screen for delayed death inhibitors of the malarial parasite plastid, 48 hour incubation (AID 488752). Further: potency means the concentration at half of the fitted maximal effect; nearly all actives have a fitted effect of over 65% in size. The method, boiled down:
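Erythrocytes infected with P. falciparum carrying an integrated firefly luciferase reporter (2% hematocrit, 0.1% parasitemia final) were exposed to compounds in RPMI 1640/0.5% Albumax for 48 h at 37 C, 5% CO2. Growth inhibition was scored as reduced luminescence.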

Chain of Beta-2 adrenergic receptor (Homo sapiens) (P07550 whole entry, looked up): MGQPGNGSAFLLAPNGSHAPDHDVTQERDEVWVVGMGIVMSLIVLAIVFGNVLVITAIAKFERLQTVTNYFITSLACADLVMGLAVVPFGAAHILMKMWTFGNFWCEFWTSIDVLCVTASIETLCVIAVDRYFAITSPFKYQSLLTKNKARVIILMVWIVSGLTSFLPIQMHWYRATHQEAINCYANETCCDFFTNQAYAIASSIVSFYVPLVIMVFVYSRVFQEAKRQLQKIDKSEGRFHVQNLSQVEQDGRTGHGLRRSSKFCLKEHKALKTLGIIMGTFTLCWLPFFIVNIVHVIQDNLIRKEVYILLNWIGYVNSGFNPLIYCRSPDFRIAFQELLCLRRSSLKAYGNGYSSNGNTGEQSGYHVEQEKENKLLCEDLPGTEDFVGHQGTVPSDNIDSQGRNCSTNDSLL
Chain of ATP-dependent DNA helicase Q1 (Homo sapiens) (P46063 whole entry, looked up): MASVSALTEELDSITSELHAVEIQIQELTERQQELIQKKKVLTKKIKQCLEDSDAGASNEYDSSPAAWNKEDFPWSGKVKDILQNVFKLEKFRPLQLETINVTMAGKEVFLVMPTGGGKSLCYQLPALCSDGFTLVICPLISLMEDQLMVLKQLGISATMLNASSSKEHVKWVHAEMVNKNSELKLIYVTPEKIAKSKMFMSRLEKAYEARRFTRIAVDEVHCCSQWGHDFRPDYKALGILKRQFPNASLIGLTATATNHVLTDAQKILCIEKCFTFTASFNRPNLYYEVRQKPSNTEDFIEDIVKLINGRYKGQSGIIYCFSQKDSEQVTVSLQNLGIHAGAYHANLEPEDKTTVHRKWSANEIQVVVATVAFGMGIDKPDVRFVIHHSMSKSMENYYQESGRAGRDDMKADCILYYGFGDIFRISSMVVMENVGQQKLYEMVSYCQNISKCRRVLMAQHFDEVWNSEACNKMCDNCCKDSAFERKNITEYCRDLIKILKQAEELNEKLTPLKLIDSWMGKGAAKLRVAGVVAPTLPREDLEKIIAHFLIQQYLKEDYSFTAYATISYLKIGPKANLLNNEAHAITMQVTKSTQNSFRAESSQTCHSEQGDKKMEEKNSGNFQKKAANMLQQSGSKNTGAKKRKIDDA
Chain of DNA polymerase III PolC-type (Bacillus subtilis (strain 168)) (P13267 whole entry, looked up): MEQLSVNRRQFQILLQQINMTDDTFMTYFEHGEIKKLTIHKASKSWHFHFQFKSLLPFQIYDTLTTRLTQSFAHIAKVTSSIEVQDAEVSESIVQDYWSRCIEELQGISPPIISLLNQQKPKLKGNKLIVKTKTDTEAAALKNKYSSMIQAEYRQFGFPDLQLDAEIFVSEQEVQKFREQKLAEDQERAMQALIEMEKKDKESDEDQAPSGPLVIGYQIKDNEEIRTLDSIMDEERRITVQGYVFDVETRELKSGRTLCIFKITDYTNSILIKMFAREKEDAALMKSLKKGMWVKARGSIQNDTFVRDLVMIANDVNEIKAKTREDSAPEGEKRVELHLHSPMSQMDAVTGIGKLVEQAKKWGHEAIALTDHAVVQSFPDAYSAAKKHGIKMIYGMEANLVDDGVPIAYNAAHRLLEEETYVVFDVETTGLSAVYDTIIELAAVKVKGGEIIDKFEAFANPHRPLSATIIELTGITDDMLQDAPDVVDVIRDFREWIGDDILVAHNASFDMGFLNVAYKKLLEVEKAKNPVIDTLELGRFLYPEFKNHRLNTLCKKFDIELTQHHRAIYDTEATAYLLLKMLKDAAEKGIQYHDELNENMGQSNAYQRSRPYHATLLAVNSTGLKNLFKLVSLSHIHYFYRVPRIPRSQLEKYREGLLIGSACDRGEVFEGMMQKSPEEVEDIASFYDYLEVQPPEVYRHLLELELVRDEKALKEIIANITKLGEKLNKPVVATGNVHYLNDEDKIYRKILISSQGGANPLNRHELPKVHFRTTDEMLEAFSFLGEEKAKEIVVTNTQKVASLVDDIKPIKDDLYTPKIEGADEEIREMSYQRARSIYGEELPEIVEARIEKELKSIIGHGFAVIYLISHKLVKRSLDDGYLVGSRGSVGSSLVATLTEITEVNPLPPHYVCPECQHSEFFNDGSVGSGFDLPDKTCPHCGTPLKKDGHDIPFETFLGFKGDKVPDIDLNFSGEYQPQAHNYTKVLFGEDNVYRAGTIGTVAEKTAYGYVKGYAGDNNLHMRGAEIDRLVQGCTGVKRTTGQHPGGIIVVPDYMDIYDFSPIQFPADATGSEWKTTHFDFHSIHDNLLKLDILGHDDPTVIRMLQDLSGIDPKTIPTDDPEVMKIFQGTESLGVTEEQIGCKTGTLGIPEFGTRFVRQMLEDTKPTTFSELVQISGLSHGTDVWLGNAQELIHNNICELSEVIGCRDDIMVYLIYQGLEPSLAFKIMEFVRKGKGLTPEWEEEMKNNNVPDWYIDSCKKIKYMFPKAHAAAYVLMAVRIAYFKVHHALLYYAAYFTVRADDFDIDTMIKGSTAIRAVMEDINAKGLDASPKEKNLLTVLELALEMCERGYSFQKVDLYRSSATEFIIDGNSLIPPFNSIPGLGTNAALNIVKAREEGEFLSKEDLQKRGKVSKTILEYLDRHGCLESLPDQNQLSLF
Chain of Ferritin light chain (Equus caballus) (P02791 2-175 limits assumed): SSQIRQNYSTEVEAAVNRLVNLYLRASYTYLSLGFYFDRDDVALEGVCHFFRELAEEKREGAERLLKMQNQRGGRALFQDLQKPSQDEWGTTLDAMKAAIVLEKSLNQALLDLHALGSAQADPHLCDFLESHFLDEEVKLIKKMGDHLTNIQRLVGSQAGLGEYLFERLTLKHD
Chain of ATP-dependent 6-phosphofructokinase (Trypanosoma brucei brucei) (O15648 whole entry, looked up): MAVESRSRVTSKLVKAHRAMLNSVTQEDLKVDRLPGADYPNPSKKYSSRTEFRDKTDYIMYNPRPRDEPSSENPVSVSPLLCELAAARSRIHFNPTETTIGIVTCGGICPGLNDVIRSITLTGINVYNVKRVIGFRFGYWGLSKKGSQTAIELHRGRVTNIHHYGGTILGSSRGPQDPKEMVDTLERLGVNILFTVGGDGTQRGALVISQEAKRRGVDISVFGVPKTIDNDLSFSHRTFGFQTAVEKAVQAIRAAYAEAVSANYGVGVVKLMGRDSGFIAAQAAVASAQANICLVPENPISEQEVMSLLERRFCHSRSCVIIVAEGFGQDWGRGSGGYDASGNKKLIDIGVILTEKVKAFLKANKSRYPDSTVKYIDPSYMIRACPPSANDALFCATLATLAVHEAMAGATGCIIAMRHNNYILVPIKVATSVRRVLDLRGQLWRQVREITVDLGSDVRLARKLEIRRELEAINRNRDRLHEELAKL

`CC(C)(c1ccc(O)cc1)c1ccc(O)cc1`: in test [1], the result was inactive.
As for `Cc1cc(C(C)(C)C)c(O)c(C(C)(C)C)c1`, the outcome in [1] was inactive.
`O=C(c1ccccc1)c1ccccc1`: the compound was classed as inactive in test [1].
Regarding `Clc1ccc2c(c1)N=C(N1CCNCC1)c1ccccc1N2`, the call in test [2], in [3], in test [4], in [5], in [6] and in test [7] was inactive. Moreover, the result in test [9] was inactive. The Potency result in test [8] was “inactive”.
As for `N[C@@H](Cn1ccc(=O)c(O)c1)C(=O)O`, the compound was classed as inactive in test [2], in [3], in test [10], in [4], in [5] and in test [6]. In addition, the result in [11], in test [7] and in test [9] was inactive.
With `Cn1cnc2c(NCc3ccccc3)nc(NCCO)nc21`, the outcome in test [12], in test [13], in test [14], in [2], in [3] and in [10] was inactive. The compound was called inactive in test [4], in [5], in test [6], in test [11], in test [7] and in test [9]. Moreover, the Potency result in test [15] and in [8] was “inactive” throughout.
Take `CN(C)c1cc2c(Nc3ccc4c(cnn4Cc4ccccc4)c3)ncnc2cn1`: the Potency was 3.55 µM (active) in test [16]; 4.47 µM (active) in test [17]; 3.16 µM (active) in test [15]; 7.38 µM (active) in test [18]; 4.65 µM (active) in test [19]. The outcome in test [12], in test [13], in [2], in test [3], in [4] and in [5] was inactive. Further, the result in test [6], in [7] and in test [9] was inactive.
For the compound `Oc1ccccc1`, the result in test [1] was inactive.
As for `COc1cccc2c1[C@@H]1CN(CCCCn3c(=O)[nH]c4c(sc5ncc(-c6ccccc6)nc54)c3=O)C[C@@H]1CO2`, the compound was called inactive in test [13], in test [14], in test [4], in test [6], in test [7] and in test [9].
